Screening results as filed in PubChem.
A selection: hits, their analogues and other compounds. The true share with any hit is near 3.6%.
HTT promoter inh = HTT promoter inhibition; actives 0.93% (n = 48,000); Potency, µM (titrated, usually from 57.5 µM), without a hit: top-dose activity change, negative = inhibition, actives largely listed as inhibitors; AID 1508623; HEK293 HTT promoter firefly luciferase reporter, 24 h; also: nearly all actives have a fitted effect of over 50% in size
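Quantitative HTS used concentration series of up to 57.5 uM final on HEK293 luciferase reporter cells, 24 h at 37 degrees C. Readout was Dual-Glo firefly luminescence.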
PMP22 txn = modulates PMP22 transcription in S16 Schwann cells; Potency, µM (titrated, usually from 57.5 µM), without a hit: at the highest dose activity change, negative = inhibition, usual class: inhibitors; AID 1508649; S16 Pmp22-F2sN Schwann cells, FLuc/NLuc coincidence luminescence, 24 h; actives 2% (n = 43,000); active = clear falling dose curves in both reporters; inconclusive = both reporters move, but less clearly or upward; inactive = either reporter flat; the % is the NLuc reporter signal; also: % is scaled to controls: 0 for no effect and ±100 for the full control effect
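S16 Schwann cells carrying FLuc/NLuc coincidence reporter in the Pmp22 3' UTR treated with compound 24 h at 37C; FLuc then NLuc luminescence read sequentially by dual-luciferase reagents.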
HTT-AS act = HTT-AS promoter activation | HEK293 HTT-AS promoter firefly luciferase reporter, 24 h; response scale: percent change from vehicle, -100% = no light | actives 0.24% (n = 48,000) | AID 1508624 | Potency, µM (series often up to 57.5 µM), for inactives: at the top dose activity change, positive = activation, usual class: activators; also: nearly all actives have a fitted effect of over 55% in size
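HEK293 cells carrying firefly luciferase reporters were seeded at 2,500 per well in Opti-MEM and cultured for 24 h. They were then treated with compounds at up to 57.5 uM final for 24 h at 37 degrees C before Dual-Glo luminescence readout.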
S16 viability = cytotoxicity in S16 Pmp22-F2sN Schwann cells; S16 Pmp22-F2sN Schwann cells viability, CellTiter-Glo, 24 h; Potency, µM (series often up to 57.5 µM), for the others: at the highest dose activity change, negative = cytotoxicity, actives largely listed as cytotoxic; actives 0.48% (n = 43,000); AID 1508642; also: % is scaled to controls: 0 for no effect and ±100 for the full control effect; nearly all actives have a fitted effect of over 65% in size
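S16 Pmp22-F2sN Schwann cells (500-1,000/well) in phenol-red-free DMEM with 10% FBS received 23 nL compound by pin tool for 24 h at 37 °C. Viability was then read as CellTiter-Glo luminescence after 15 min at room temperature.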
OvCa metastasis = ovarian cancer metastasis inhibition, 3D TME model; SKOV3ip1-GFP adhesion/invasion on 3D omental model, fluorescence; Potency, µM (highest dose often 45.8 µM), inactives show top-dose activity change, negative = inhibition, most hits filed as inhibitors; actives 0.1% (n = 46,000);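 also: plate controls were DMSO wells for no effect and tomatine positive control wells for full effect; nearly all actives have a fitted effect of over 65% in size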
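Primary human omental fibroblast/mesothelial 3D culture pre-formed 48 h. SKOV3ip1-GFP cells added with compounds (0.36-46 umol/L), incubated 2 h RT/16 h 37 C, fixed; GFP cells quantified at 488/509 nm.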
mTORC1 inh = inhibitors of mTORC1 signaling in Tsc2-/- p53-/- MEF cells; Tsc2-/- p53-/- MEF, phospho-rpS6 immunofluorescence/PI, 24 h; Potency, µM (titrated, usually from 38.3 µM), for inactives: at the highest dose activity change, negative = inhibition, hits mostly inhibitors; actives 0.78% (n = 44,000);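 also: plate controls were DMSO for no effect and rapamycin for full effect; nearly all actives have a fitted effect of over 50% in size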
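Tsc2-/-, p53-/- MEFs (empty-vector stable line) in DMEM + 10% FBS were treated with compounds 24 h at 37 degree Celsius, fixed, and immunostained for phospho-rpS6 (Alexa-488) with propidium iodide counterstain. Laser-scanning cytometry gave % positive cells, normalized against 7.5 nM rapamycin and DMSO.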
* = called active by the depositor; ! = not confirmed by another sample; [ ] = another dose, or the depositor's remark. Unless noted, calls follow the shape of the dose curve; as a rule, active = well fitted curve in the direction sought with a large enough effect; inconclusive = small, poorly fitted or top-dose-only effect, or another doubt; inactive = no such curve, though single readings can be large; an effect the other way counts as inactive or inconclusive. Potency is read from the fitted curve at half-maximal effect.

What do the screens show for `COc1ccc(NS(=O)(=O)c2ccc3c(c2)CCN3C(=O)C2CC2)cc1OC`?
HTT promoter inh: 4µM*; PMP22 txn: inconclusive; HTT-AS act: -91%; S16 viability: inconclusive; OvCa metastasis: -3%; mTORC1 inh: -6%

What do the screens show for `C[C@]12CC[C@@H]3c4ccc(O)cc4CC[C@H]3[C@H]1[C@@H](O)[C@@H](O)[C@H]2O`?
HTT promoter inh: 15%; HTT-AS act: 9%; OvCa metastasis: 7%

What do the screens show for `O=C(Cn1c(=O)n(Cc2ccc3c(c2)OCO3)c(=O)c2ccc(C(=O)NC3CCCCC3)cc21)Nc1ccccc1F`?
HTT promoter inh: -18%; PMP22 txn: inconclusive; HTT-AS act: -18%; S16 viability: -2%; OvCa metastasis: 4%; mTORC1 inh: inconclusive

What do the screens show for `CN(C)[C@@H](CCOc1cccc2ccccc12)c1ccccc1`?
HTT promoter inh: -22%; HTT-AS act: -28%; OvCa metastasis: 4%

What do the screens show for `CCCc1oc2ccc(NS(=O)(=O)c3ccc(OCC)cc3)cc2c1C(=O)OCC`?
HTT promoter inh: inconclusive; PMP22 txn: inconclusive; HTT-AS act: -39%; S16 viability: -27%; OvCa metastasis: -1%; mTORC1 inh: 15µM*

How did Cc1ccccc1-n1c(Cn2nc(-c3cccc(O)c3)c3c(N)ncnc32)nc2cccc(C)c2c1=O do in these assays?
HTT promoter inh: inconclusive; HTT-AS act: -42%; OvCa metastasis: 6%

What do the screens show for `O=C(Nc1cccc(C(F)(F)F)c1)Nc1ccc2snnc2c1`?
HTT promoter inh: inconclusive; PMP22 txn: 9.5µM*; HTT-AS act: -62%; S16 viability: inconclusive; OvCa metastasis: inactive; mTORC1 inh: -21%

What do the screens show for `CC(=O)N1CCCc2cc(S(=O)(=O)N3CCC(C(=O)Nc4ccc(C)cc4Cl)CC3)ccc21`?
HTT promoter inh: inconclusive; PMP22 txn: inconclusive; HTT-AS act: -30%; S16 viability: -1%; OvCa metastasis: -1%; mTORC1 inh: 1%

What do the screens show for `CC(C)Oc1ccc2c(=O)c(-c3ccccc3)coc2c1`?
HTT promoter inh: 24%; HTT-AS act: 0.86µM*!; OvCa metastasis: -9%

How did CCCS(=O)(=O)c1c(S(=O)(=O)CCC)c2cc(C(C)(C)C)ccn2c1C(=O)c1ccc(OC)c(OC)c1 do in these assays?
HTT promoter inh: -22%; PMP22 txn: -4%; HTT-AS act: -21%; S16 viability: -2%; OvCa metastasis: -9%; mTORC1 inh: inconclusive

How did Cc1ccc(-c2cn(-c3ccc(Cl)cc3)c(S(=O)(=O)CC(=O)Nc3ccccc3)n2)cc1 do in these assays?
HTT promoter inh: -19%; PMP22 txn: inconclusive; HTT-AS act: inconclusive; S16 viability: -3%; OvCa metastasis: -4%; mTORC1 inh: -21%

Results for CCCOc1cccc(C(=O)Nc2cccc3cccnc23)c1 ?
HTT promoter inh: -1%; PMP22 txn: 0%; HTT-AS act: 29%; S16 viability: 8%; OvCa metastasis: 1%; mTORC1 inh: 0%

Results for Cc1ccc(NC(=O)NCC2CCN(Cc3cccc(Cl)c3)CC2)cc1Cl ?
HTT promoter inh: inconclusive; PMP22 txn: inconclusive; HTT-AS act: -13%; S16 viability: inconclusive; OvCa metastasis: inactive; mTORC1 inh: 10µM*

What do the screens show for `CCCCN(CCCNC(=O)c1cc(Nc2cccc(SC)c2)nc2ccccc12)Cc1ccccc1`?
HTT promoter inh: inconclusive; PMP22 txn: inconclusive; HTT-AS act: -66%; S16 viability: inconclusive; OvCa metastasis: inconclusive; mTORC1 inh: 16µM*

Results for c1ccc(N2CCN(c3ncnc4[nH]ncc34)CC2)cc1 ?
HTT promoter inh: -15%; PMP22 txn: -42%; HTT-AS act: -2%; S16 viability: 0%; OvCa metastasis: -11%; mTORC1 inh: 15µM*

How did Cc1cc(N2CCOCC2)cc2[nH]c(-c3c(NC[C@@H](O)c4cccc(Cl)c4)cc[nH]c3=O)nc12 do in these assays?
HTT promoter inh: inconclusive; HTT-AS act: -39%; OvCa metastasis: inconclusive

What do the screens show for `Cc1cccc(C)c1Nc1c(-c2ccsc2)nc2ccc(Cl)cn12`?
HTT promoter inh: -10%; PMP22 txn: -13%; HTT-AS act: -15%; S16 viability: -12%; OvCa metastasis: 6%; mTORC1 inh: -14%

What do the screens show for `Cc1cnc(CNC(=O)c2c(=O)c3ccc(N4CCCN(C)CC4)nc3n3c2sc2ccccc23)cn1`?
HTT promoter inh: -12%[25.2 µM]; HTT-AS act: -23%[25.1 µM]; OvCa metastasis: 2%[23.2 µM]

What do the screens show for `CN(C)CC=CC(=O)Nc1cc2c(Nc3ccc(F)c(Cl)c3)ncnc2cc1O[C@H]1CCOC1`?
HTT promoter inh: inconclusive; HTT-AS act: -45%; OvCa metastasis: -8%

How did Oc1ccc(C2CCN(c3ccnc4ccccc34)CC2)cc1O do in these assays?
HTT promoter inh: inconclusive; HTT-AS act: -24%; OvCa metastasis: 19%

How did Oc1ccc(NCc2ccc(OCc3ccccc3)cc2)cc1 do in these assays?
HTT promoter inh: -23%; PMP22 txn: 4.6µM*; HTT-AS act: 14%; S16 viability: 10µM*; OvCa metastasis: inconclusive; mTORC1 inh: 15µM*

Results for O=C(Nc1cccc(Cl)c1)c1c(NC(=O)C(F)(F)F)sc2c1CCCC2 ?
HTT promoter inh: 1.8µM*; PMP22 txn: 13µM*; HTT-AS act: -94%; S16 viability: inconclusive; OvCa metastasis: inconclusive; mTORC1 inh: -9%

How did COc1ccccc1Nc1nn2c(=O)c3ccc(C(=O)NCCc4ccccc4)cc3nc2s1 do in these assays?
HTT promoter inh: 7.1µM*; PMP22 txn: 5.6µM*; HTT-AS act: -73%; S16 viability: 8.9µM*; OvCa metastasis: inconclusive; mTORC1 inh: inconclusive

What do the screens show for `CCc1c(C)sc2c1CCN(Cc1cccc(F)c1)C2c1ccccc1` (centres undefined)?
HTT promoter inh: inconclusive; PMP22 txn: inconclusive; HTT-AS act: -44%; S16 viability: 10µM*; OvCa metastasis: 21%; mTORC1 inh: 7%
